# Measured values published in the OligoGym collection.
# Biological target: ORC1
# Assay: pooled miR-30 sensor sort-seq; sequence = guide strand
# Conditions: shRNA
# Note: reference of the scale not given here.
row,Sequence,sensor-assay potency score (higher = more potent)
1,TTTTCGAAGCTGCAATTCGGGT,-1.44
2,TACAGCAGAAACATGCAGCCTC,0.436
3,TTTGGTAGTGCAGTTTTCGATC,-0.734
4,TCTCGGTGGAACAACCTTCTGT,-0.225
5,TTGCACATAGACTTGGTGGGGC,0.793
6,TCATTTTTCAGATTCGTCGGTA,0.261
7,TAGAGGTCGCTTCATTCTGGGC,-1.24
8,TCAATCAACACAAACTGTCCAA,0.619
9,TAAGAGAGTCCAGTCTCTCTGG,-0.254
10,TAGAGTCTGAAATCTCTGCTGC,0.498
11,TTTACTATTACCTAGAAACCGA,-0.315
12,TTTCGATCCAACAAGGGCCTGC,0.15

# Biological target: ORM2
# Assay: as above
# Conditions: shRNA
row,Sequence,sensor-assay potency score (higher = more potent)
1,TTATCCTTTTTCCAGTCGGTGT,-1.32
2,TAAGGAACAGCAGGTGAGCAAC,-1.17
3,TGGAGTTATAGAAGCACTGGTT,-0.607
4,GTGTACATGACATCTGACCTGG,-0.944
5,TGTACATGACATCTGACCTGGG,0.548
6,TCATCGTCCAGGTAGGAACCAA,-0.639
7,TACATGACATCTGACCTGGGAA,-0.156
8,TAGAAGCACTGGTTCTGGCGGG,-0.234
9,TTATAGAAGCACTGGTTCTGGC,-0.114
10,ATCAAGGTCTTGGTGTCCCTAA,-0.929
11,TGGACATTCAGGTAACTGGAGT,-0.96
12,TTCTTCTCATCGTCCAGGTAGG,-0.591

# Biological target: OSBP2
# Assay: as above
# Conditions: shRNA
row,Sequence,sensor-assay potency score (higher = more potent)
1,TACACTGTCTTCTGCTTCCCGT,-0.671
2,TTGTGAACAGTTGAGGTGCTCT,-0.621
3,TTGCCCAGCACGAACCAGCGGC,-0.788
4,ATCTAGTACATTGTCTGCTGAG,-0.399
5,TTCTCTTCCTCCGAGCTGCAGC,-0.929
6,TCTAGTACATTGTCTGCTGAGC,-0.715
7,TTGACTTTGGATGAACCCTTGG,-0.284
8,TAAGTGGATGGCACCTAGCGGC,-0.606
9,TTCAGTACTAAATTGAGTGCAT,0.314
10,TTGATCATAGCATTGGATGTGA,0.46
11,TAGGAGGACACAGAGAAGGCGG,-0.227
12,TTGGAGAACACGTAGTGCGCAG,-0.163

# Biological target: OSBPL11
# Assay: as above
# Conditions: shRNA
row,Sequence,sensor-assay potency score (higher = more potent)
1,TAAATTAGTTCTTTTGCTCAGT,-0.186
2,TTTACCACTTTGGTCTTGCTGC,-0.424
3,AATAGCTTCAGTATGATGCTGT,0.478
4,TTTACTTCAGCTGTAACCCGAT,0.406
